What all share (test): DAPPL (digital affinity profiling via proximity ligation, sequencing); 10 mM Tris-HCl pH 7.5, 50 mM NaCl, 1 mM DTT, 4% glycerol, room temperature, 30 min; GST-TFs on glutathione beads, 16-mer random dsDNA library, 0.1% formaldehyde crosslink after washing; high values mean tight binding
Common to all, as to details: protein: recombinant; tags: N-terminal GST; dsDNA, one strand shown

The target of one assay is T1, ERF (Homo sapiens, UniProt P50548 1-548).
T1 sequence: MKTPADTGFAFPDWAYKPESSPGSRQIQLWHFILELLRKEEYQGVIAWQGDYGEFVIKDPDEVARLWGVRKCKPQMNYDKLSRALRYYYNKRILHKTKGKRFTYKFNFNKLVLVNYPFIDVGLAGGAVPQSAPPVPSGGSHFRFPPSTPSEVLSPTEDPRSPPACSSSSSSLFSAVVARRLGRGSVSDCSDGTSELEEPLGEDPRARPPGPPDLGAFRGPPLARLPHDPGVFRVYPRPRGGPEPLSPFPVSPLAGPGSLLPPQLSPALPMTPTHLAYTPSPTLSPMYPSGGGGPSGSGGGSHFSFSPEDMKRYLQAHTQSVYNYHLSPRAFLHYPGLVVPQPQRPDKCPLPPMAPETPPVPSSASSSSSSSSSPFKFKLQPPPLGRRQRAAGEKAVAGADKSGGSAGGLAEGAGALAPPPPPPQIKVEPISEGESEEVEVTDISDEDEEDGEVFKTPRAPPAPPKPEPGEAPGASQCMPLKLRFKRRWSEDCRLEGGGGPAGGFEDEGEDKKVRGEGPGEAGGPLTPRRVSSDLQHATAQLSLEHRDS
An outline of the steps:
(§1)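 Human transcription factors carrying a GST fusion were produced in yeast, bound to glutathione beads, tagged with DNA barcodes and pooled together with a tag-only sample. Each pool was held with 200 nmole of a random double-stranded 16-mer DNA library in Tris/NaCl/DTT/glycerol buffer for 30 min at room temperature, then washed, crosslinked in 0.1% formaldehyde, proximity-ligated with BsaI/T4 ligase (1 h, 37 °C), PCR-amplified and sequenced on an Illumina NextSeq500. Binding signal is the read frequency of each hexamer for a given factor divided by its frequency in the tag-only sample.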

Another assay concerns the target T2, ETV3L (Homo sapiens, UniProt Q6ZN32 1-361).
T2 sequence: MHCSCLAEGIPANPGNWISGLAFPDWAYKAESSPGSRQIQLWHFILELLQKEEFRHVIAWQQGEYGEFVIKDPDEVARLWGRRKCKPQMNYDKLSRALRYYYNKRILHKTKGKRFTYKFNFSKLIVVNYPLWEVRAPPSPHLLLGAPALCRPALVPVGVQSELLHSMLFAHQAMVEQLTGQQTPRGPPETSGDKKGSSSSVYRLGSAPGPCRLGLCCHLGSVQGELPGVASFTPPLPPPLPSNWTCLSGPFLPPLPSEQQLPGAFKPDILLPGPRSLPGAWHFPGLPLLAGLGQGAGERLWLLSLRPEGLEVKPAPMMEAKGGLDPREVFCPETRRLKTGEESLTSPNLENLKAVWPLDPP
An outline of the steps:
as §1

The next assay concerns the target T3, ETS2 (Homo sapiens, UniProt P15036 1-469).
T3 sequence: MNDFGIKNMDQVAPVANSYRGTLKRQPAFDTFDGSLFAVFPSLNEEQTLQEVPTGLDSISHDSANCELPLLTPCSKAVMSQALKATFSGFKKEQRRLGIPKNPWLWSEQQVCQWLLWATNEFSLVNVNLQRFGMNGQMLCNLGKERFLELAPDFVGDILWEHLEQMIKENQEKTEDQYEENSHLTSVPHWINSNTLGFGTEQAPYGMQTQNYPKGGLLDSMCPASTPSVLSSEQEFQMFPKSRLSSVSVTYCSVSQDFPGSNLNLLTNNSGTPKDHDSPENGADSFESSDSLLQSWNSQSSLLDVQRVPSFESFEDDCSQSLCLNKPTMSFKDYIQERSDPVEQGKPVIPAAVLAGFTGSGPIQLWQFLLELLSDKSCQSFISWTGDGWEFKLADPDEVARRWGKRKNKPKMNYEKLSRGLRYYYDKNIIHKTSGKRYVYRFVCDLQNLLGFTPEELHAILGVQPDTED
An outline of the steps: as §1

For a further assay, the target named is T4, SPDEF (Homo sapiens, UniProt O95238 1-335).
T4 sequence: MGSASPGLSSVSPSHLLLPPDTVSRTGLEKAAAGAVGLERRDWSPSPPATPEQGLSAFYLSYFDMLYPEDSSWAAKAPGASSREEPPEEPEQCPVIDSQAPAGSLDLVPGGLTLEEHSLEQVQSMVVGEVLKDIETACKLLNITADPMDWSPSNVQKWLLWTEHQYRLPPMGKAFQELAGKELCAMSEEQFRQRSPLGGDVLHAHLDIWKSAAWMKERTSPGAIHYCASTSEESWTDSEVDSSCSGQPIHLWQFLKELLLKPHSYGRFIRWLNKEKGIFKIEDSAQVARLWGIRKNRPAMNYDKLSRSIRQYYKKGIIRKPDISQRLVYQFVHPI
An outline of the steps: as §1

The next assay concerns the target T5, ETV7 (Homo sapiens, UniProt Q9Y603 1-341).
T5 sequence: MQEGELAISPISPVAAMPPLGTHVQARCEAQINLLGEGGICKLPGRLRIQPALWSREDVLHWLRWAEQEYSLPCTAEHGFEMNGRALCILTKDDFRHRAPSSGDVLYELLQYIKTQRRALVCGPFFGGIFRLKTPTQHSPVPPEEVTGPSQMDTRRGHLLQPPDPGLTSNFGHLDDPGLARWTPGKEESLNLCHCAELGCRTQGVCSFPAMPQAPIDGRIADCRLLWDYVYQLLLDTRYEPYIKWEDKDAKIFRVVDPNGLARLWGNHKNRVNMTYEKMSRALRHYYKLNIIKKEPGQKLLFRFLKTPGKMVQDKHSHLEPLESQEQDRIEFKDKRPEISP
An outline of the steps:
as §1

The next assay concerns the target T6, ELF5 (Homo sapiens, UniProt Q9UKW6-2 1-255).
T6 sequence: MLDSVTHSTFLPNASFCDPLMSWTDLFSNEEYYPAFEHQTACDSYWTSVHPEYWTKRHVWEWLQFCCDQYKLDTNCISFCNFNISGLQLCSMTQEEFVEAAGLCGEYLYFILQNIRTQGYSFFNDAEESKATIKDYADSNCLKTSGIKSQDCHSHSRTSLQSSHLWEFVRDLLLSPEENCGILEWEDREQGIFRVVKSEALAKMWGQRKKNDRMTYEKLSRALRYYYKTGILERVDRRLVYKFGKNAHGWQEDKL
An outline of the steps:
as §1

A further assay deals with T7, ETV3 (Homo sapiens, UniProt P41162-2 1-143).
T7 sequence: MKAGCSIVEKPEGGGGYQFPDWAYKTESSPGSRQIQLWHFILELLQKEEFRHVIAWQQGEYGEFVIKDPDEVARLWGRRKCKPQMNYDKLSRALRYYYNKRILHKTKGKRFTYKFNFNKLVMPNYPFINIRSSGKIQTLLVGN
An outline of the steps: as §1

The target in a further assay is ETV6 (Homo sapiens, UniProt P41212 1-452). An outline of the steps:
as §1

ETV6, sequence (P41212 whole entry): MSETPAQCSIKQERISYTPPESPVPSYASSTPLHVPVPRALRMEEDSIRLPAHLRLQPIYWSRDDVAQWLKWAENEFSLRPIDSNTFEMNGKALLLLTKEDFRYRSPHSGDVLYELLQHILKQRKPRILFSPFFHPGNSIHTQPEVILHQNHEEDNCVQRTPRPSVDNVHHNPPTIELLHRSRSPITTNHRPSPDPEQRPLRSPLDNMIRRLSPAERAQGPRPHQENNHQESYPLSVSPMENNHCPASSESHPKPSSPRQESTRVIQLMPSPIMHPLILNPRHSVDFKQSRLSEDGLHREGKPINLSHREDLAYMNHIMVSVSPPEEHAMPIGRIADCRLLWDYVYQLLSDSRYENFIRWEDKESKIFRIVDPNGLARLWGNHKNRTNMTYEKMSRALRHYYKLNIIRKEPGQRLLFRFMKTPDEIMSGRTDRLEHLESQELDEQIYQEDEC

Regarding CTCCAT, the binding signal with ERF is 1.37 fold enrichment (6-mer frequency, TF over GST control); with ETV3L, 1.21 fold enrichment (6-mer frequency, TF over GST control); with ETS2 it was 1.36 fold enrichment (6-mer frequency, TF over GST control); in the assay with SPDEF, 1.39 fold enrichment (6-mer frequency, TF over GST control); with ETV7 it was 1.13 fold enrichment (6-mer frequency, TF over GST control); with ELF5, 1.24 fold enrichment (6-mer frequency, TF over GST control). Moreover, the binding signal in the assay with ETV3 was 1.27 fold enrichment (6-mer frequency, TF over GST control); with ETV6 it was 1.35 fold enrichment (6-mer frequency, TF over GST control).

For CCTGTG, the binding signal with ERF was 1.08 fold enrichment (6-mer frequency, TF over GST control); with ETV3L, 1.02 fold enrichment (6-mer frequency, TF over GST control); with ETS2 it was 1.03 fold enrichment (6-mer frequency, TF over GST control); with SPDEF, 1.02 fold enrichment (6-mer frequency, TF over GST control); in the assay with ETV7 it was 1.07 fold enrichment (6-mer frequency, TF over GST control); with ELF5, 1.06 fold enrichment (6-mer frequency, TF over GST control). For the same sequence, the binding signal with ETV3 was 1.07 fold enrichment (6-mer frequency, TF over GST control); with ETV6, 1.06 fold enrichment (6-mer frequency, TF over GST control).

As to AATCAT, the binding signal was 1.18 fold enrichment (6-mer frequency, TF over GST control) in the assay with ERF; 1.18 fold enrichment (6-mer frequency, TF over GST control) in the assay with ETV3L; 1.11 fold enrichment (6-mer frequency, TF over GST control) with ETS2; 1.07 fold enrichment (6-mer frequency, TF over GST control) with SPDEF; 1.04 fold enrichment (6-mer frequency, TF over GST control) in the assay with ETV7; 1.18 fold enrichment (6-mer frequency, TF over GST control) with ELF5. Also, the binding signal is 1.12 fold enrichment (6-mer frequency, TF over GST control) in the assay with ETV3 and 1.16 fold enrichment (6-mer frequency, TF over GST control) with ETV6.

As for GCGCTC, the binding signal in the assay with ERF was 1.2 fold enrichment (6-mer frequency, TF over GST control); with ETV3L it was 1.19 fold enrichment (6-mer frequency, TF over GST control); with ETS2 it was 1.2 fold enrichment (6-mer frequency, TF over GST control); with SPDEF it was 1.07 fold enrichment (6-mer frequency, TF over GST control); in the assay with ETV7 it was 1.04 fold enrichment (6-mer frequency, TF over GST control); in the assay with ELF5 it was 1.05 fold enrichment (6-mer frequency, TF over GST control). Besides, the binding signal was 1.08 fold enrichment (6-mer frequency, TF over GST control) with ETV3 and 1.02 fold enrichment (6-mer frequency, TF over GST control) with ETV6.

With CAAGCA, the binding signal with ERF is 1.15 fold enrichment (6-mer frequency, TF over GST control); with ETV3L, 1.17 fold enrichment (6-mer frequency, TF over GST control); with ETS2, 1.25 fold enrichment (6-mer frequency, TF over GST control); in the assay with SPDEF it was 1.06 fold enrichment (6-mer frequency, TF over GST control); with ETV7, 1.1 fold enrichment (6-mer frequency, TF over GST control); with ELF5, 1.11 fold enrichment (6-mer frequency, TF over GST control). For the same sequence, the binding signal was 1.16 fold enrichment (6-mer frequency, TF over GST control) with ETV3 and 1.14 fold enrichment (6-mer frequency, TF over GST control) with ETV6.

As to CACAAC, the binding signal with ERF was 1.36 fold enrichment (6-mer frequency, TF over GST control); with ETV3L it was 1.29 fold enrichment (6-mer frequency, TF over GST control); with ETS2, 1.25 fold enrichment (6-mer frequency, TF over GST control); in the assay with SPDEF it was 1.25 fold enrichment (6-mer frequency, TF over GST control); in the assay with ETV7, 1.13 fold enrichment (6-mer frequency, TF over GST control); with ELF5, 1.28 fold enrichment (6-mer frequency, TF over GST control). For the same sequence, the binding signal in the assay with ETV3 is 1.22 fold enrichment (6-mer frequency, TF over GST control); with ETV6 it was 1.24 fold enrichment (6-mer frequency, TF over GST control).

With AATTGG, the binding signal in the assay with ERF was 1.26 fold enrichment (6-mer frequency, TF over GST control); with ETV3L, 1.33 fold enrichment (6-mer frequency, TF over GST control); with ETS2 it was 1.33 fold enrichment (6-mer frequency, TF over GST control); with SPDEF it was 1.31 fold enrichment (6-mer frequency, TF over GST control); in the assay with ETV7, 1.42 fold enrichment (6-mer frequency, TF over GST control); with ELF5, 1.35 fold enrichment (6-mer frequency, TF over GST control). Moreover, the binding signal in the assay with ETV3 was 1.28 fold enrichment (6-mer frequency, TF over GST control); in the assay with ETV6 it was 1.44 fold enrichment (6-mer frequency, TF over GST control).

CAATTG: the binding signal with ERF was 1.29 fold enrichment (6-mer frequency, TF over GST control); with ETV3L, 1.2 fold enrichment (6-mer frequency, TF over GST control); with ETS2 it was 1.26 fold enrichment (6-mer frequency, TF over GST control); with SPDEF it was 1.12 fold enrichment (6-mer frequency, TF over GST control); in the assay with ETV7, 1.32 fold enrichment (6-mer frequency, TF over GST control); with ELF5 it was 1.21 fold enrichment (6-mer frequency, TF over GST control). Also, the binding signal in the assay with ETV3 was 1.2 fold enrichment (6-mer frequency, TF over GST control); with ETV6, 1.23 fold enrichment (6-mer frequency, TF over GST control).

The record behind these values is publication PMC7862700, “An all-to-all approach to the identification of sequence-specific readers for epigenetic DNA modifications on cytosine”.
